Source: PubChem BioAssay (NCATS)
Records with an inconclusive call do not appear. Where a call stands in place of a potency, no number is given. Activity calls are given as the source filed them. Unless noted, calls follow the shape of the dose curve; as a rule, active = well fitted curve in the direction sought with a large enough effect; inconclusive = small, poorly fitted or top-dose-only effect, or another doubt; inactive = no such curve, though single readings can be large; an effect the other way counts as inactive or inconclusive.

How the values were obtained:
[1] = molecular target: Mitogen-activated protein kinase 10 (Mus musculus) (UniProt Q61831); experiment: JNK3 AlphaScreen Assay (AID 530; active = well fitted curve in either direction with a large enough effect, not every such curve was filed as active;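 also: kinase came from lysate of stimulated human HepG2 cells; signal reports phosphorylation of biotinylated GST-cJun 1-79 at Ser73 with 10 µM ATP; series mostly up to about 57 µM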)
How it was run: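 Room-temperature AlphaScreen kinase assay; pre-activated HepG2 lysate as JNK3 source, biotin-GST-cJun(1-79) substrate, 10 uM ATP, compound 15 min preincubation.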

[2] = molecular target: Cytochrome P450 3A4 (Homo sapiens) (UniProt P08684); experiment: qHTS Assay for Inhibitors and Substrates of Cytochrome P450 3A4 (AID 884); also: nearly all actives have a fitted effect of over 50% in size; also: potency is read from the fitted curve at half-maximal effect
How it was run: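 20 nM human CYP3A4 with 25 uM Luciferin-PPXE (at KM) in 200 mM KPO4, preincubated 10 min with compound; NADPH regeneration started a 60 min RT reaction. Luciferin detected by luminescence, normalized to 57 uM ketoconazole as full inhibition.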

[3] = molecular target: Calcium and integrin-binding protein 1 (Homo sapiens) (UniProt Q99828); experiment: Primary qHTS for Identification of Calcium Integrin Binding Protein 1 (CIB1) Competitor (AID 1508620);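 also: GST tagged CIB1 binding a fluorescein labelled alphaIIb integrin peptide tracer; top concentration of the series differs between compounds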
How it was run: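 CIB1-GST (1 uM final) and compound incubated 15 min at room temperature before adding FITC-alphaIIb peptide tracer (100 nM final). Competition for binding read by fluorescence polarization (ex 480, em 540) after another 15 min at room temperature.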

[4] = molecular target: Cytochrome P450 3A4 (Homo sapiens) (UniProt P08684); experiment: qHTS Assay for Activators of Cytochrome P450 3A4 (AID 885); also: nearly all actives have a fitted effect of over 65% in size
How it was run: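 Human CYP3A4 (20 nM) with Luciferin-PPXE at 25 uM (its KM) in 200 mM KPO4; 10 min compound preincubation, then NADPH regeneration and 60 min reaction at RT. Luciferin read by luminescence; normalized to 57 uM ketoconazole full inhibition.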

Chain of Calcium and integrin-binding protein 1 (Homo sapiens) (Q99828 whole entry, looked up): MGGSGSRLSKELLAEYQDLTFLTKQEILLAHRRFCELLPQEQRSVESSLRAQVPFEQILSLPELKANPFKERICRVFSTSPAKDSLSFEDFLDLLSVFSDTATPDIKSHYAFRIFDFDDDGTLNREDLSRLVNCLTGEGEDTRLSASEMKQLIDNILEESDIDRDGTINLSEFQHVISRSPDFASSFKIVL
Chain of Cytochrome P450 3A4 (Homo sapiens) (P08684 whole entry, looked up): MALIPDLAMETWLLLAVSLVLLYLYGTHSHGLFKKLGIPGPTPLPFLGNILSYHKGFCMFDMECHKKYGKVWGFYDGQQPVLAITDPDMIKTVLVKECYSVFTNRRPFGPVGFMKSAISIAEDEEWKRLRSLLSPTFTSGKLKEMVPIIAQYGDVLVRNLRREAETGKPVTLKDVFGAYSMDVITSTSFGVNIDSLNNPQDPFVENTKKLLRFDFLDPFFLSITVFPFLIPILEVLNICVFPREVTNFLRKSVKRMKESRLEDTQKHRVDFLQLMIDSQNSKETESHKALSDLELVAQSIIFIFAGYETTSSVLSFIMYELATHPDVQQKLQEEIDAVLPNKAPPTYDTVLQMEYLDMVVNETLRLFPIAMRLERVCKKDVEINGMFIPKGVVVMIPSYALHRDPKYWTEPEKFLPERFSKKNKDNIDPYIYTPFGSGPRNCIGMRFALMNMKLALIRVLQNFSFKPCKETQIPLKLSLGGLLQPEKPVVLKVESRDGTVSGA

Compound | outcome [1] | Potency [2] | Potency [3] | Potency [4]
CCCn1c(C)nc2c(NCC(C)(C)CN(C)C)nc(C)nc21 | inactive | inactive | inactive | 
COCCNc1nc(C)nc2c1nc(-c1ccccc1)n2CCN(C)C | inactive | inactive | inactive | 
CCCn1c(C)nc2c(NCCCCN(C)C)nc(C)nc21 | inactive | inactive | inactive | 
CCCn1c(-c2ccc(F)cc2)nc2c(NCCN3CCCC3)nc(C)nc21 | inactive | inactive | inactive | 
CCCn1c(C)nc2c(NC(C)CN(C)C)nc(C)nc21 (stereo unspecified) | inactive | inactive | inactive | 
CCN(CC)CCn1c(-c2ccccc2)nc2c(NCc3ccccc3)nc(C)nc21 | inactive | 12.6 µM (active) | inactive | inactive
CCN(CC)CCCn1c(-c2ccccc2)nc2c(N3CCOCC3)nc(C)nc21 | inactive | inactive | inactive | 
CCCn1c(C)nc2c(NCCCCN3CCCC3)nc(C)nc21 | inactive | inactive | inactive | 
CCCn1c(C)nc2c(NCCCN(CCO)CCO)nc(C)nc21 | inactive | inactive | inactive | 
CCCn1c(C)nc2c(NCCCN3CCCCC3C)nc(C)nc21 (stereo unspecified) | inactive | inactive | inactive | 
Cc1nc(N2CCOCC2)c2nc(-c3ccccc3)n(CC3CCN(C)CC3)c2n1 | inactive | inactive | inactive | 
CCCCNc1nc(C)nc2c1nc(-c1ccccc1)n2CC(C)(C)CN(C)C | inactive | 10 µM (active) | inactive | inactive
Cc1nc(N2CCOCC2)c2nc(-c3ccccc3)n(CCCN(C)C)c2n1 | inactive | inactive | inactive | 
Cc1nc(NCc2ccccc2)c2nc(-c3ccccc3)n(CC3CCN(C)CC3)c2n1 | inactive | inactive | inactive | 
CCN(CC)CCn1c(-c2ccccc2)nc2c(NCCO)nc(C)nc21 | inactive | inactive | inactive | 
CCCn1c(C)nc2c(N3CCC(N(C)C)C3)nc(C)nc21 (stereo unspecified) | inactive | inactive | inactive | 
CCCn1c(C)nc2c(N3CCC(N4CCN(C)CC4)CC3)nc(C)nc21 | inactive | inactive | inactive | 

Compound | outcome [1] | Potency [2] | Potency [3] | Potency [4]
Cc1nc(NCc2ccccc2)c2nc(-c3ccccc3)n(CCN3CCCCC3)c2n1 | inactive | 2.51 µM (active) | inactive | inactive
CCCn1c(C)nc2c(N(C)CCN(C)C)nc(C)nc21 | inactive | inactive | inactive | 
Cc1nc(NCCO)c2nc(-c3ccccc3)n(CCCN(C)C)c2n1 | inactive | inactive | inactive | 
CCCn1c(C)nc2c(NC3CCN(Cc4ccccc4)CC3)nc(C)nc21 | inactive | inactive | inactive | 
Cc1nc(N2CCOCC2)c2nc(-c3ccccc3)n(CCN(C)C)c2n1 | inactive | inactive | inactive | 
CCCn1c(C)nc2c(NCCCN(CC)CC)nc(C)nc21 | inactive | inactive | inactive | 
CCN(CC)CCCn1c(-c2ccccc2)nc2c(NCCOC)nc(C)nc21 | inactive | inactive | inactive | 
CCN(CC)CCn1c(-c2ccccc2)nc2c(N3CCOCC3)nc(C)nc21 | inactive | inactive | inactive | 
CCCn1c(C)nc2c(N3CCOCC3)nc(C)nc21 | inactive |  | inactive | inactive
CCCn1c(-c2ccc(F)cc2)nc2c(NCCCN(CC)CC)nc(C)nc21 | inactive |  | inactive | inactive
CCCn1c(C)nc2c(N(CCN(C)C)Cc3ccccc3)nc(C)nc21 | inactive |  | inactive | inactive
CCCn1c(C)nc2c(Nc3ccccc3)nc(C)nc21 | inactive |  | inactive | inactive
CCCCNc1nc(C)nc2c1nc(-c1ccccc1)n2C(C)CCCN(CC)CC (stereo unspecified) | inactive | 10 µM (active) | inactive | inactive
COCCNc1nc(C)nc2c1nc(-c1ccccc1)n2CCCN1CCCCC1C (stereo unspecified) | inactive |  | inactive | inactive
CCCn1c(-c2ccc(F)cc2)nc2c(N(C)CCN(C)C)nc(C)nc21 | inactive |  | inactive | inactive
CCCCNc1nc(C)nc2c1nc(-c1ccccc1)n2CCCN(CC)CC | inactive |  | inactive | inactive
Cc1nc(N2CCOCC2)c2nc(-c3ccccc3)n(CCN3CCCC3)c2n1 | inactive |  | inactive | inactive
